For 21 compounds, growth inhibition results are on record in PubChem BioAssay (NCI).

Experiment [1] in a line: NCI Yeast Anticancer Drug Screen. Data for the rad50 strain (AID 155).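 Note: 0% = growth of vehicle-only cultures of the same strain.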 The note with it: S. cerevisiae rad50 strain growth inhibition; at 50.0 µM; hits give high values. The essentials: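 DNA repair mutant yeast, compound exposure, growth read-out; inhibition is taken relative to vehicle.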
Experiment [2] can be described thus: NCI Yeast Anticancer Drug Screen. Data for the mec2-1 strain (AID 157). The note with it: S. cerevisiae mec2-1 strain, at 50.0 µM, hits give high values. The method in brief:
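Using mec2-1 yeast: add compound, measure growth, express inhibition versus vehicle-treated cultures.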

Experiment [3] can be described thus: NCI Yeast Anticancer Drug Screen. Data for the sgs1 mgt1 strain (AID 161).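 Note: 0% = growth of cultures given vehicle only.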 The note with it: S. cerevisiae sgs1 mgt1 strain, at 50.0 µM, hits give high values. The method in brief: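 Growth of a repair-deficient yeast mutant was monitored after compound treatment and expressed as inhibition relative to vehicle-treated cultures.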
Experiment [4] can be described thus: NCI Yeast Anticancer Drug Screen. Data for the cln2 rad14 strain (AID 165).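 Note: 0% = growth equal to vehicle treated cultures.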 The note with it: S. cerevisiae cln2 rad14 strain, at 50.0 µM, hits give high values. The method in brief: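 Yeast strain cln2 rad14, bearing defects in cell cycle control and DNA repair, serves as the test system; values reflect growth inhibition compared with vehicle.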
Experiment [5] in a line: NCI Yeast Anticancer Drug Screen. Data for the bub3 strain (AID 167). The note with it: S. cerevisiae bub3 mutant strain, at 50.0 µM, hits give high values. The essentials: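 In this screen, a yeast mutant lacking normal mitotic checkpoint function is challenged with compound. Relative growth versus vehicle gives the inhibition value.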
Experiment [6] in a line: NCI Yeast Anticancer Drug Screen. Data for the mlh1 rad18 strain (AID 175). Conditions: S. cerevisiae mlh1 rad18 strain growth inhibition; at 50.0 µM; hits give high values. The method in brief:
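Steps: expose repair-defective yeast to compound; measure growth; express inhibition against vehicle-treated controls.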

Each structure is given as a SMILES string. Compounds without any hit were thinned out: in the full panel of roughly 79,000, 15% have a hit. Values without a mark were called inactive. Active and inactive are the calls of the source. Cut-off read from the data, not from the text of the source: active = growth inhibition above about 70%; inactive = the rest.

Turning to `NC1(C(=O)O)CC(O)(c2ccccc2)C(O)(c2ccccc2)C1` (stereo unspecified), the growth inhibition in experiment [1] was -22.5%; in experiment [2], -6.1%; in experiment [3], -10%; in experiment [4] it was 6.2%; in experiment [5], 3.75%; in experiment [6], -9.5%.

Take `C[n+]1ccc(/C=C/c2ccnc3c(O)cccc23)cc1`: the growth inhibition in experiment [1] is 17.5%; in experiment [2] it was 11.7%; in experiment [3], -13.4%; in experiment [4], -7.3%; in experiment [5], -7.4%; in experiment [6], 18%.

As for `COC(=O)C(C(C[N+](=O)[O-])c1ccco1)=P(c1ccccc1)(c1ccccc1)c1ccccc1` (stereo unspecified), the growth inhibition is 89.5% (active) in experiment [1]; 5.25% in experiment [2]; 45.6% in experiment [3]; 8.15% in experiment [4]; 0.95% in experiment [5]; 25.1% in experiment [6].

Turning to `CC(=O)OC1=CC(=O)N(C(=O)c2ccccc2)C1`, the growth inhibition in experiment [1] was -2.8%; in experiment [2], -5.95%; in experiment [3] it was -18.6%; in experiment [4], -12.2%; in experiment [5], 3.2%; in experiment [6], -6.55%.

As to `N=c1ccc2nc(N)nn(O)c-2c1`, the growth inhibition in experiment [1] was -1.2%; in experiment [2], 12.1%; in experiment [3], 2.9%; in experiment [4], -3.4%; in experiment [5] it was -37.3%; in experiment [6] it was -44%.

As for `O=C1N=C2SCCCN2C1(c1ccccc1)c1ccccc1`, the growth inhibition in experiment [1] is 4.2%; in experiment [2], 21.2%; in experiment [3], -3.4%; in experiment [4], -7%; in experiment [5], 0%; in experiment [6], 6.9%.

Take `COc1ccccc1C(=O)N/N=C/c1ccccc1Cl`: the growth inhibition in experiment [1] is 4.25%; in experiment [2] it was 35.3%; in experiment [3], 32.4%; in experiment [4] it was -4.3%; in experiment [5], 9.05%; in experiment [6], 30.1%.

For the compound `Fc1ccc2nc3ccccc3c(SCCNCCSc3c4ccccc4nc4ccc(F)cc34)c2c1`, the growth inhibition in experiment [1] is 43.4%; in experiment [2], -4.75%; in experiment [3], 17%; in experiment [4] it was 16.1%; in experiment [5] it was 1.5%; in experiment [6], 35.2%.

In the case of `COc1ccc(C(O)CNC(=O)c2ccccc2)cc1` (stereo unspecified), the growth inhibition in experiment [1] is 11.7%; in experiment [2], -4.4%; in experiment [3] it was 12.5%; in experiment [4], -7.2%; in experiment [5], -2.15%; in experiment [6] it was -60%.

Turning to `COC(=O)C(=O)C(C(=O)C(=O)Nc1ccccc1C(N)=O)c1nc2ccc(C(=O)c3ccccc3)cc2[nH]c1=O` (stereo unspecified), the growth inhibition in experiment [1] is -3.9%; in experiment [2], 20%; in experiment [3] it was -7.4%; in experiment [4] it was -17.1%; in experiment [5], -6.1%; in experiment [6], 9.5%.

As for `Cn1cnc([N+](=O)[O-])c1Sc1ccccc1N`, the growth inhibition is -7.3% in experiment [1]; -4.15% in experiment [2]; 0.45% in experiment [3]; 18.6% in experiment [4]; -15.7% in experiment [5]; -2.5% in experiment [6].

Consider `N#Cc1c(O)c(N=Nc2ccccc2F)c(=O)n2c1[nH]c1ccccc12`, for which the growth inhibition is -24.4% in experiment [1]; -15.7% in experiment [2]; -10.4% in experiment [3]; 4.1% in experiment [4]; -6.85% in experiment [5]; -47.8% in experiment [6].

For `NC1=NN(S(=O)(=O)c2ccc(Cl)cc2)CC1`, the growth inhibition is -14.7% in experiment [1]; -6.25% in experiment [2]; -8.75% in experiment [3]; -21.7% in experiment [4]; -3.3% in experiment [5]; 5.95% in experiment [6].

With `CC(C)c1cccc(C(C)C)c1NC(=O)/C(Cc1nc2ccc(Cl)cc2[nH]c1=O)=N\NC(=O)C[N+](C)(C)C`, the growth inhibition was 17.7% in experiment [1]; 16.2% in experiment [2]; -12.3% in experiment [3]; 25.7% in experiment [4]; 26.9% in experiment [5]; 22.7% in experiment [6].

Regarding `COc1c(OC(C)=O)c(Cl)cc(C=O)c1[N+](=O)[O-]`, the growth inhibition in experiment [1] is 47.1%; in experiment [2] it was 28.7%; in experiment [3], 30.1%; in experiment [4] it was 22.1%; in experiment [5] it was 22%; in experiment [6], 62.5%.

For the compound `Cc1cc[n+](C)c(-c2ccccc2)c1`, the growth inhibition in experiment [1] is 5.65%; in experiment [2] it was -2.25%; in experiment [3], 7%; in experiment [4], 21.2%; in experiment [5], 5.9%; in experiment [6], 11.6%.

On to `C=CCNC(=S)Nc1ccccc1`, for which the growth inhibition was -1.8% in experiment [1]; -9.95% in experiment [2]; 4.25% in experiment [3]; -5.1% in experiment [4]; -18.9% in experiment [5]; -11.9% in experiment [6].

Regarding `c1csc(-c2cc(-c3ccsc3)c(-c3cccs3)s2)c1`, the growth inhibition in experiment [1] is -46.6%; in experiment [2], -62.7%; in experiment [3], -33.4%; in experiment [4] it was -0.1%; in experiment [5] it was -1.4%; in experiment [6] it was -34.3%.

On to `CC[N+](CC)(CC)CCC[n+]1ccc(/C=N\O)cc1`, for which the growth inhibition in experiment [1] is 3.1%; in experiment [2], -1.6%; in experiment [3] it was -16.4%; in experiment [4] it was -8.25%; in experiment [5], -0.8%; in experiment [6] it was -6.25%.

Take `CC(=O)Oc1cc(OC(C)=O)c(OC(C)=O)c2c1CCCC2`: the growth inhibition in experiment [1] was 6.45%; in experiment [2], 14.8%; in experiment [3] it was 6.65%; in experiment [4], -91.1%; in experiment [5] it was 16.4%; in experiment [6], 56.7%.

On to `CCC1(C)CC(=O)N(C/C=C(\C)CCC(=O)O)C(=O)C1`, for which the growth inhibition is -3.35% in experiment [1]; 4.5% in experiment [2]; -0.45% in experiment [3]; -8.4% in experiment [4]; 7% in experiment [5]; -7.45% in experiment [6].
